Reference: PubChem BioAssay AID1159580 (chemical genetic matrix, 2015)
Values joined by “and” are separate entries in the source; they are usually repeats but may differ in a detail not shown here. Equal entries are not always repeated. Among all 5,500 compounds or so, about 2,000 (36%) were called active. Not shown: some 18% with an inconclusive outcome. Rule as the data show it: active = normalized growth mostly below about 0.91 (no sharp cut-off); inconclusive = no clear call, values can overlap the other calls; inactive = mostly above about 0.92. The list shows a part of the results.

Assay: chemical genetic growth profiling, strain panel (AID 1159580);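 also: tested at 20 µM; growth read once vehicle control cultures reached saturation at 30 °C; 1 = growth at the plate median or of vehicle wells; lower values mean less growth of the strain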
Details: S. cerevisiae deletion strains, growth OD

Measured: normalized growth

CN(N=O)C(=O)N[C@@H]1[C@@H](O)[C@H](O)[C@@H](CO)O[C@@H]1O
inactive: locus YAL021C, strain ccr4, active compounds read low 1 | locus YAL026C, strain drs2, active compounds read low 0.991 | locus YAL030W, strain snc1, active compounds read low 0.988 | locus YBL061C, strain skt5, active compounds read low 1.01 | locus YBR009C, strain hhf1, active compounds read low 0.979 | locus YBR021W, strain FUR4, active compounds read low 1 | locus YBR023C, strain chs3, active compounds read low 0.999 | locus YBR171W, strain sec66, active compounds read low 1.01 | locus YBR229C, strain ROT2, active compounds read low 1 | locus YBR231C, strain swc5, active compounds read low 0.997 | locus YBR279W, strain paf1, active compounds read low 1.02 | locus YCL011C, strain gbp2, active compounds read low 1 | locus YCL016C, strain dcc1, active compounds read low 1.03 | locus YCL029C, strain bik1, active compounds read low 0.99 | locus YCL061C, strain MRC1, active compounds read low 1.02 | locus YCL069W, strain vba3, active compounds read low 0.974 | locus YCR088W, strain abp1, active compounds read low 0.973 | locus YDL005C, strain med2, active compounds read low 0.98 | locus YDL035C, strain GPR1, active compounds read low 1.03 | locus YDL040C, strain nat1, active compounds read low 0.999 | locus YDL074C, strain BRE1, active compounds read low 1.02 | locus YDL101C, strain DUN1, active compounds read low 1.01 | locus YDL134C, strain PPH21, active compounds read low 1.02 | locus YDL185W, strain tfp1, active compounds read low 1.02 | locus YDL192W, strain arf1, active compounds read low 1.01 | locus YDR001C, strain nth1, active compounds read low 0.978 | locus YDR069C, strain doa4, active compounds read low 0.986 | locus YDR101C, strain arx1, active compounds read low 0.979 | locus YDR137W, strain rgp1, active compounds read low 0.938 | locus YDR150W, strain NUM1, active compounds read low 1.01 | locus YDR159W, strain sac3, active compounds read low 0.945 | locus YDR162C, strain NBP2, active compounds read low 1.04 | locus YDR195W, strain ref2 0.988 | locus YDR297W, strain sur2, active compounds read low 0.998 | locus YDR318W, strain mcm21, active compounds read low 1.01 | locus YDR334W, strain swr1, active compounds read low 0.95 | locus YDR335W, strain msn5, active compounds read low 0.981 | locus YDR388W, active compounds read low 1.01 | locus YDR392W, strain spt3, active compounds read low 0.956 | locus YDR502C, strain sam2, active compounds read low 0.998 | locus YEL003W, strain gim4, active compounds read low 0.995 | locus YEL037C, strain rad23, active compounds read low 0.986 | locus YEL061C, strain CIN8 (second series), active compounds read low 0.971 | locus YEL061C, strain CIN8, active compounds read low 1.01 | locus YER015W, strain faa2, active compounds read low 1 | locus YER016W, strain bim1, active compounds read low 0.983 | locus YER110C, active compounds read low 1.01 | locus YER111C, strain swi4, active compounds read low 0.998 | locus YER155C, strain BEM2 (second series), active compounds read low 0.983 | locus YER155C, strain BEM2, active compounds read low 1 | locus YER167W, strain BCK2, active compounds read low 1.02 | locus YFR010W, strain ubp6, active compounds read low 0.954 | locus YGL078C, strain dbp3, active compounds read low 1 | locus YGL086W, strain mad1, active compounds read low 0.989 | locus YGL167C, strain pmr1, active compounds read low 0.993 | locus YGL173C, strain kem1, active compounds read low 1.01 | locus YGL227W, strain vid30, active compounds read low 1.01 | locus YGL240W, strain doc1, active compounds read low 0.985 | locus YGL248W, strain PDE1, active compounds read low 0.996 | locus YGL253W, strain hxk2, active compounds read low 0.982 | locus YGR078C, strain PAC10, active compounds read low 0.999 | locus YGR135W, strain pre9, active compounds read low 1.04 | locus YGR229C, strain SMI1, active compounds read low 1.01 | locus YGR252W, strain gcn5, active compounds read low 1.02 | locus YHR013C, strain ard1, active compounds read low 0.999 | locus YHR027C, strain rpn1, active compounds read low 0.99 | locus YHR030C, strain SLT2, active compounds read low 1 and 1.02 | locus YHR079C, strain IRE1 (second series), active compounds read low 1 | locus YHR079C, strain IRE1, active compounds read low 1.07 | locus YHR094C, strain hxt1, active compounds read low 1 | locus YHR129C, strain ARP1, active compounds read low 0.998 | locus YHR142W, strain chs7, active compounds read low 0.962 | locus YHR200W, strain rpn10, active compounds read low 1.01 | locus YIL066C, strain RNR3, active compounds read low 1.01 | locus YIL073C, strain SPO22, active compounds read low 1.14 | locus YIL125W, strain kgd1, active compounds read low 1 | locus YIR030C, strain dcg1, active compounds read low 1 | locus YJL092W, strain hpr5, active compounds read low 0.979 | locus YJL095W, strain BCK1 (second series), active compounds read low 1 | locus YJL095W, strain BCK1, active compounds read low 1.02 and 1 | locus YJL115W, strain asf1, active compounds read low 0.981 | locus YJL129C, strain trk1, active compounds read low 0.984 | locus YJL134W, strain LCB3, active compounds read low 1 | locus YJL154C, strain vps35, active compounds read low 0.998 | locus YJL164C, strain tpk1, active compounds read low 0.993 | locus YJL166W, strain qcr8, active compounds read low 1 | locus YJL168C, strain set2, active compounds read low 1.01
